WT yeast gro inh: growth inhibition of WT strain, primary screen, mitochondrial fusion inhibitor project, WT and mutant strains, chemical genetic. AID 1362, 2008. mitochondrial fusion phenotypic screen. inhibition, % at 10 µM. hit rate 2.1% among 190,000; in the data active = inhibition above about 58%; tested in S. cerevisiae
CHOP inhibitor: inhibitors of CHOP promoter induction, primary screen, cell-based, unfolded protein response, luciferase reporter. CHO-K1 CHOP-promoter luciferase, tunicamycin-induced, 15-18 h. inhibition, % at 10 µM. hit rate 3.8% among 220,000;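 active = compounds that reduced the stress-induced luciferase reporter signal by more than about 70% of percent inhibition, limit read from the data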;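 note: 0% = tunicamycin plus vehicle and 100% = wells without tunicamycin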
Arbovirus inh: antivirals against arbovirus infection, primary screen, cell-based, full library, 10K replicate subset; arbovirus infection cell-based antiviral screen; inhibition, % at 10 µM; hit rate 0.37% among 200,000; AID 1251, 2008; in the data active = inhibition above about 30%
Lmaj promast: Leishmania major promastigote growth inhibition, primary screen; Leishmania major promastigotes, resazurin fluorescence viability; inhibition, % at 10 µM; hit rate 9% among 200,000; AID 1063, 2008; in the data active = inhibition above about 50%;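 note: promastigotes grown with compound for 44 hours at 28 °C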
* marks the source's active call; other numbers are inactive results; · = not tested or not shown. Compounds with a hit are over-represented: about 12% of the library has one in this group of screens.

SMILES	WT yeast gro inh	CHOP inhibitor	Arbovirus inh	Lmaj promast
Cc1cccc(NC(=O)c2c(F)c(F)c(F)c(F)c2F)c1	-8	40	14	5
Cc1nc2c(-c3ccc(F)cc3)c(C)nn2c(C)c1CCC(=O)N1CCC(Cc2ccccc2)CC1	65*	19	-39	-1
O=C1NC(=NCc2ccccc2)S/C1=C/c1ccc(O)cc1	-19	19	-17	63*
COc1ccccc1N1CCN(C(=O)c2ccc3[nH]c4c(c3c2)CC(C)CC4)CC1 (stereo not drawn)	72*	65	-18	99*
O=C(Cn1nnc2c(cnn2-c2ccc(F)cc2)c1=O)Nc1ccccc1C(F)(F)F	-12	54	-10	-7
COc1ccccc1C(=O)N(CCN(C)C)c1nc2cc(C)cc(C)c2s1	13	26	-7	36
CC(=O)c1cc2c(cc1NC(=O)C1CCC1)OCO2	0	8	-3	-4
COc1ccc(C(N)=O)cc1NC(=O)c1cccc(F)c1	65*	-4	-5	2
COc1ccc(C)cc1NC(=O)CN1CCN(c2ccccc2F)CC1	18	29	2	2
NNc1ccc(Cl)nn1	·	14	·	·
O=C(c1ccc(S(=O)(=O)c2ccccc2Cl)c([N+](=O)[O-])c1)N1CCN(Cc2ccccc2)CC1	3	56	-20	76*
Cc1c(C(=O)N2CCCCC2)sc(NC(=O)C23CC4CC(CC(C4)C2)C3)c1C#N	·	·	·	0
CCOC(=O)c1[nH]ncc1CN1CCN(Cc2ccc(C)cc2)C(CCO)C1 (stereo not drawn)	0	10	2	-2
CCOc1ccc(N/C=C/C(=O)c2ccccc2)c([N+](=O)[O-])c1	9	87*	6	2
CC(C)OC(=O)Cn1cc(C#N)c2ccccc21	-22	37	0	0
CCOC(=O)c1ccc(Oc2ccc(C(F)(F)F)cn2)cc1	23	20	0	-6
COC(=O)c1ccc(C(=O)OC)c(NC(=S)N2CCOCC2)c1	-10	18	5	-2
Cc1cc(/C=N/NC(N)=S)c(C)n1-c1cccc(Cl)c1	6	4	-5	94*
CC1=NNC(=O)C1CCC(=O)N/N=C/c1ccccc1 (stereo not drawn)	·	16	·	·
Cc1onc(-c2c(Cl)cccc2Cl)c1C(=O)N/N=C(\N)COc1ccc(Cl)cc1	-24	22	-34	97*
CCc1ccccc1NC(=O)N1CCc2ccccc21	·	9	·	·
Cc1ccc(OCC(O)Cn2c(=N)n(CCN3CCOCC3)c3ccccc32)cc1 (stereo not drawn)	·	6	-12	5
COC(=O)c1cc(NS(=O)(=O)c2ccc(NCc3cccnc3)c([N+](=O)[O-])c2)cc(C(=O)OC)c1	-15	-2	-5	-9
O=C(NCC1CCCN(Cc2ccc3nonc3c2)C1)c1ccc(F)cc1 (stereo not drawn)	0	6	1	90*
C/C(=N\O)c1ccc2c3ccccc3n(C)c2c1	17	32	1	5
SMILES	WT yeast gro inh	CHOP inhibitor	Arbovirus inh	Lmaj promast
O=C(/C=C/c1cccc(F)c1)N(c1ccccn1)C1CCCCC1	-5	0	0	-1
CC1N(C)c2cc(NC(=O)c3cccs3)c(P(=O)(Nc3ccc([N+](=O)[O-])cc3)N3CCOCC3)cc2C1(C)C (stereo not drawn)	4	34	-5	59*
Cc1onc(-c2c(F)cccc2Cl)c1C(=O)Nc1cccc(Cn2cccn2)c1	-3	-1	-6	63*
O=C(O)c1cccc(NN=C2c3ccccc3-c3ccccc32)c1	56	14	69*	-7
O=[N+]([O-])c1cccc(C(O)C23CN4CN(CN(C4)C2)C3)c1 (stereo not drawn)	·	7	·	·
CCOC(=O)C1CCCN(C(=O)c2cc(-c3ccc(F)cc3)nc3ccccc23)C1 (stereo not drawn)	30	17	10	10
c1ccc(C2=Nn3c(nnc3-c3cc(-c4ccccc4)n[nH]3)SC2)cc1	-1	47	0	63*
CCOc1cc(CNCC(C)C)c(Cl)cc1OCC(=O)Nc1ccccc1	1	19	-1	82*
CCCN(CCC)C(=O)/C=C/c1cccc([N+](=O)[O-])c1	·	12	·	·
O=C(NCCCn1ccnc1)C(=O)NCC1OCCCN1S(=O)(=O)c1ccc(Cl)cc1 (stereo not drawn)	-8	8	6	51*
Cc1cc(C)cc(N(CC(=O)N2CCc3ccccc32)S(=O)(=O)c2c(C)noc2C)c1	15	64	4	-6
CC1CCCN(C(=O)CSc2nnc(-c3ccncc3)n2C)C1 (stereo not drawn)	-13	-17	11	-4
CCn1ccnc1C(O)c1ccccc1OC (stereo not drawn)	-5	-2	-2	-7
COc1ccc(S(=O)(=O)Nc2cc(OC)c(NC(=O)c3ccco3)cc2OC)cc1	0	25	-3	14
O=C(N/N=C/c1ccc([N+](=O)[O-])o1)c1cc(-c2cccc(Br)c2)nc2ccccc12	36	60	-31	100*
C(=N\Nc1nc2ccccc2[nH]1)/c1c[nH]c2ccccc12	-5	-38	-40	99*
COc1ccc(-c2n[nH]c(C)c2-c2cnn(-c3ccccc3)c2)c(O)c1	6	-27	38*	-12
COc1ccccc1NC(=S)N1CCN(c2nc(-c3ccccc3)cs2)CC1	22	34	-2	-2
COc1ccc(C(=O)CSc2ccccc2C(=O)O)cc1	-4	1	-8	-6
COc1ccc2oc(-c3ccc(C)c(NC(=O)c4ccc(N5CCOCC5)c([N+](=O)[O-])c4)c3)nc2c1	0	5	3	1
Cc1ccc(N(CC(O)CN2CCCC2)S(=O)(=O)c2ccc(C)cc2)cc1 (stereo not drawn)	-12	7	-7	28
COc1cccc(C2=NN(S(C)(=O)=O)C(c3cccs3)C2)c1 (stereo not drawn)	6	-9	6	4
COc1ccc(CC(=O)NNC(=O)CSc2ccc(C)cc2)cc1	5	12	0	-4
O=C(NCc1ccc2c(c1)OCO2)C1CCN(c2ccc(S(=O)(=O)N3CCCC3)cc2)CC1	-3	20	-15	97*
CC(C)CN(C(=O)c1nn(C)c(=O)c2ccccc12)c1nc2ccccc2s1	67*	61	5	52*
SMILES	WT yeast gro inh	CHOP inhibitor	Arbovirus inh	Lmaj promast
COc1cc(-c2nnc(COc3ccc(Cl)cc3C)o2)cc(OC)c1OC	6	72*	-13	5
Cc1nn(CC(O)COc2ccc3c(c2)CCC3)c(C)c1Br (stereo not drawn)	3	82*	5	-9
COc1ccc(C(=O)NNC(=O)CSc2nnc(C)n2CC2CCCO2)cc1 (stereo not drawn)	-2	-6	-2	-7
Cc1c(N=C2C=CC(=O)c3ccccc32)c(=O)n(-c2ccccc2)n1C	13	-323	-32	101*
COc1ccc(/C=N/Nc2snc(SC)c2C#N)cc1OC	6	76*	26	16
O=C(N/C(=C/c1cccc([N+](=O)[O-])c1)C(=O)N1CCCCC1)c1cccs1	-6	21	1	90*
CCCCNC(=S)NCc1ccc2[nH]c3c(c2c1)CCCC3	69*	-7	8	-6
CN(c1ccccc1)S(=O)(=O)c1ccc(C(=O)Nc2nnc(C3CC3)o2)cc1	15	39	-21	98*
NC(=O)c1sc2nc(-c3cccnc3)ccc2c1N	·	2	·	·

Screening data: PubChem, several laboratories
